# From PubChem BioAssay (NCATS)
# Inconclusive results are not listed. A call without a number means that no potency is given here. Active and inactive are the calls of the source. The call rests on the fitted dose curve; in most records, active means well fitted curve in the direction sought with a large enough effect; inconclusive means small, poorly fitted or top-dose-only effect, or another doubt; inactive means no such curve, though single readings can be large; an effect the other way counts as inactive or inconclusive.
# Experiments:
# [1] = qHTS of pediatric cancer cell lines to identify multiple opportunities for drug repurposing: Primary screen for Rh30 cells (AID 1347107); further: nearly all actives have a fitted effect of over 75% in size; further: potency means the concentration at half of the fitted maximal effect
# Summary of the method: (§1)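 Viability after 48 h compound treatment at 37C, 500-1,000 cells/well, read as ATP luminescence with CellTiter-Glo. Primary screens used 11-point (MIPE, 0.78 nM-46 µM) or 8-point (NPC, 0.59 nM-46 µM) final concentrations; follow-up screens used 11-point dilutions.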
# [2] = qHTS of pediatric cancer cell lines to identify multiple opportunities for drug repurposing: Primary screen for Rh41 cells (AID 1347108); further: nearly all actives have a fitted effect of over 70% in size; further: potency means the concentration at half of the fitted maximal effect
# Summary of the method: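 Following a 5-hour attachment period, cells at 500-1,000/well received compounds and were cultured for 48 hours. CellTiter-Glo was added and luminescence read to estimate viable, metabolically active cells.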
# [3] = qHTS of pediatric cancer cell lines to identify multiple opportunities for drug repurposing: Primary screen for control Hh wild type fibroblast cells (AID 1347106);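 further: series mostly up to about 46 µM; a drop in luminescence marks cytotoxicity and a rise apparent proliferation; nearly all actives have a fitted effect of over 55% in size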
# Summary of the method: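 Cells (500-1,000/well) in growth media were settled 5 h at 37 degrees C, then given compounds for 48 h. Viability was read as CellTiter-Glo luminescence. Primary runs used MIPE at 11 points (0.78 nM-46 µM) and NPC at 8 points (0.59 nM-46 µM); follow-ups used 11 points.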
# [4] = qHTS of pediatric cancer cell lines to identify multiple opportunities for drug repurposing: Confirmatory screen for NB1643 cells (AID 1347109); further: nearly all actives have a fitted effect of over 45% in size; further: potency means the concentration at half of the fitted maximal effect
# Summary of the method: as §1
# [5] = qHTS of pediatric cancer cell lines to identify multiple opportunities for drug repurposing: Confirmatory screen for A673 cells (AID 1347110); further: nearly all actives have a fitted effect of over 65% in size; further: potency means the concentration at half of the fitted maximal effect
# Summary of the method: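 Concentration-response curves came straight from titrations: 11 points (0.78 nM to 46 µM) for MIPE and several concentrations (0.59 nM to 46 µM) for NPC in primary, 11 points in follow-up. Readout: ATP luminescence at 48 h.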
# [6] = qHTS of pediatric cancer cell lines to identify multiple opportunities for drug repurposing: Confirmatory screen for BT-12 cells (AID 1347112); further: nearly all actives have a fitted effect of over 55% in size; further: potency means the concentration at half of the fitted maximal effect
# Summary of the method: as §1
# [7] = qHTS of pediatric cancer cell lines to identify multiple opportunities for drug repurposing: Confirmatory screen for DAOY cells (AID 1347114); further: nearly all actives have a fitted effect of over 65% in size; further: potency means the concentration at half of the fitted maximal effect
# Summary of the method: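 Viability measured as metabolically active cells via CellTiter-Glo luminescence following 48 hours of compound exposure, 11-point dilutions in confirmatory testing. 500-1,000 cells/well plated 5 hours before dosing; controls were DMSO and 2.3 µM bortezomib.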
# [8] = qHTS of pediatric cancer cell lines to identify multiple opportunities for drug repurposing: Confirmatory screen for SK-N-MC cells (AID 1347111);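 further: potency means the concentration at half of the fitted maximal effect; cells exposed to compound for 48 h before the readout; nearly all actives have a fitted effect of over 70% in size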
# Summary of the method: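 SK-N-MC cells at 500-1,000 cells/well in growth media were pre-incubated 5 h, then exposed to compounds at 11-point dilutions for 48 h at 37 degrees C, 5% CO2. Viability was read as CellTiter-Glo luminescence.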
# [9] = qHTS of pediatric cancer cell lines to identify multiple opportunities for drug repurposing: Confirmatory screen for TC32 cells (AID 1347118); further: potency means the concentration at half of the fitted maximal effect; nearly all actives have a fitted effect of over 65% in size
# Summary of the method: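 Luminescent CellTiter-Glo read-out of metabolically active TC32 cells after 48 h compound exposure. Primary: MIPE 11-point, 0.78 nM–46 µM; NPC 8-point, 0.59 nM–46 µM. Confirmatory: 11-point dilutions.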
# [10] = qHTS of pediatric cancer cell lines to identify multiple opportunities for drug repurposing: Confirmatory screen for BT-37 cells (AID 1347117); further: potency means the concentration at half of the fitted maximal effect; nearly all actives have a fitted effect of over 55% in size
# Summary of the method: as §1
smiles,measurement,setting,value
OC[C@@H](O)[C@H](O)[C@H](O)[C@@H](O)CO,Potency,[1],inactive
same,Potency,[2],inactive
COC[C@@H](c1ccc(C(F)(F)F)cc1)N1CCN(C2(C)CCN(C(=O)c3c(C)ncnc3C)CC2)C[C@H]1C,Potency,[1],inactive
same,Potency,[2],inactive
C[C@H](NC(=O)C(=O)Nc1ccccc1C(C)(C)C)C(=O)N[C@@H](CC(=O)O)C(=O)COc1c(F)c(F)cc(F)c1F,Potency,[1],inactive
CCCCC1C(=O)N(c2ccccc2)N(c2ccccc2)C1=O,Potency,[1],inactive
same,Potency,[2],inactive
CC(C)(C(=O)NCC(F)(F)C(F)(F)F)C(=O)N[C@@H]1C(=O)Nc2ccccc2-c2ccccc21,Potency,[3],inactive
same,Potency,[4],inactive
same,Potency,[5],inactive
same,Potency,[6],inactive
same,Potency,[7],inactive
Oc1ccc(C2CCN(c3ccnc4ccccc34)CC2)cc1O,Potency,[3],inactive
same,Potency,[4],16.5 µM (active)
same,Potency,[5],2.61 µM (active)
same,Potency,[8],18.5 µM (active)
same,Potency,[6],13.1 µM (active)
same,Potency,[7],5.85 µM (active)
same,Potency,[9],9.27 µM (active)
Clc1ccc(Cn2c(CN3CCCC3)nc3ccccc32)cc1,Potency,[1],inactive
CCOC(=O)C1=C(N)Oc2ccc(Br)cc2C1C(C#N)C(=O)OCC (stereo unspecified),Potency,[1],inactive
O=c1cc(-c2ccccc2)oc2cc(O)cc(O)c12,Potency,[1],inactive
O=c1cc(CN2CCOCC2)occ1OCCCCCSc1ccnc2cc(C(F)(F)F)ccc12,Potency,[1],inactive
CC(C)C(C)C=CC(C)C1CCC2C3=CC=C4CC(O)CCC4(C)C3CCC21C (stereo unspecified),Potency,[1],inactive
same,Potency,[2],inactive
Cc1cc(OCCCc2c(C(=O)O)n(Cc3cccnc3)c3c(-c4c(COc5ccc(N6CCN([S+](C)(=O)[O-])CC6)cc5)nn(C)c4C)cccc23)cc(C)c1Cl,Potency,[3],inactive
same,Potency,[4],16.5 µM (active)
same,Potency,[8],20.8 µM (active)
same,Potency,[10],18.5 µM (active)
CC(=O)O[C@]1(C(C)=O)CC[C@@H]2[C@@H]3C[C@H](C)C4=CC(=O)CC[C@]4(C)[C@H]3CC[C@@]21C,Potency,[3],inactive
same,Potency,[7],inactive
O=C1Nc2ccc(Cl)cc2C(C#CC2CC2)(C(F)(F)F)O1 (stereo unspecified),Potency,[1],inactive
COC(=O)[C@@H]1[C@H]2C[C@H]3c4[nH]c5ccccc5c4CCN3C[C@@H]2CC[C@@H]1O,Potency,[1],inactive
same,Potency,[2],inactive
O=c1cc(-c2ccc(O)cc2)oc2cc(O)cc(O)c12,Potency,[3],inactive
same,Potency,[7],inactive
Cn1c(N2CCCCS2(=O)=O)nc(C(=O)NCc2ccc(F)cc2)c(O)c1=O,Potency,[1],inactive
same,Potency,[2],inactive
O=C(CCc1ccc(O)cc1)c1c(O)cc(O)cc1O[C@@H]1O[C@H](CO)[C@H](O)[C@H](O)[C@H]1O,Potency,[1],inactive
same,Potency,[2],inactive
CC/C(=C(\c1ccccc1)c1ccc(OCCN(C)C)cc1)c1ccccc1,Potency,[1],inactive
same,Potency,[2],inactive
CCN(CC)CCOc1ccc(C(=C(Cl)c2ccccc2)c2ccccc2)cc1,Potency,[1],inactive
same,Potency,[2],inactive
Clc1ccc(C(c2ccc(Cl)cc2)n2cc[n+](CC(OCc3ccc(Cl)cc3Cl)c3ccc(Cl)cc3Cl)c2)cc1 (stereo unspecified),Potency,[1],18.7 µM (active)
same,Potency,[2],18.7 µM (active)
